Where a name gives a salt, the structure may show the parent alone.
Each compound was assayed on MDA-MB-468 (assay: phospho-S6 immunofluorescence (DAPI-normalised), per-plate z-score; higher = higher phospho-S6 signal (less pathway suppression)). Details: co-treatment: lapatinib 1 uM; 24 h.
Experimental: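 GPCR-targeted compound library (MedChemExpress HY-L006) tested on MDA-MB-468 PTEN-null TNBC cells in 384-well plates at 0.1, 1 or 10 uM, combined with vehicle, GDC0941 450 nM or lapatinib 1 uM, for 24 h. Phospho-S6 (S240/244) immunofluorescence normalised to DAPI and expressed as a per-plate z-score; values are the mean of biological triplicates.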
`CN1CCc2c(c3ccccc3n2Cc2ccccc2)C1` [Mebhydrolin (napadisylate)] (compound 10 µM) was tested, and the “phospho-S6 immunofluorescence (z-score)” value was -1.06.
`Cc1c(Cc2ccc3ccccc3n2)c2cc(F)ccc2n1CC(=O)O` (compound 10 µM) was tested, and the “phospho-S6 immunofluorescence (z-score)” value was 0.39.
`O=c1ccccn1CC1(O)CCN(Cc2ccccc2)CC1` (compound 10 µM) was tested, and the “phospho-S6 immunofluorescence (z-score)” value was -0.19.
`COc1cc(C(=O)NS(=O)(=O)c2ccccc2C)ccc1Cc1cn(C)c2ccc(NC(=O)OC3CCCC3)cc12` [Zafirlukast] (compound 10 µM) was tested, and the “phospho-S6 immunofluorescence (z-score)” value was -0.41.
In the case of `Cc1cc(NC(=O)Nc2ccc(N(C)C)cc2)c2cc(F)cc(F)c2n1` (compound 10 µM), the “phospho-S6 immunofluorescence (z-score)” value is reported as -0.1.
For `CC(=O)OCC(=O)[C@@]12N=C(C)O[C@@H]1C[C@H]1[C@@H]3CCC4=CC(=O)C=C[C@]4(C)[C@H]3[C@@H](O)C[C@@]12C` [Deflazacort] (compound 10 µM), the “phospho-S6 immunofluorescence (z-score)” value was -0.57.
For `COC(=O)[C@H]1[C@H]2C[C@H]3c4[nH]c5ccccc5c4CCN3C[C@H]2CC[C@@H]1O` [Rauwolscine (hydrochloride)] (compound 10 µM), the “phospho-S6 immunofluorescence (z-score)” value was 0.38.
For `Cc1c(C(=O)NN2CCCCC2)nn(-c2ccc(Cl)cc2Cl)c1-c1ccc(Cl)cc1` [Rimonabant (Hydrochloride)] (compound 10 µM), the “phospho-S6 immunofluorescence (z-score)” value was -4.25.
For `OCCN1CCN(CCCN2c3ccccc3Sc3ccc(C(F)(F)F)cc32)CC1` [Fluphenazine (dihydrochloride)] (compound 10 µM), the “phospho-S6 immunofluorescence (z-score)” value was -6.77.
In the case of `CCCN(CCc1cccs1)C1CCc2c(O)cccc2C1` (racemic) [rac-Rotigotine (Hydrochloride)] (compound 10 µM), the “phospho-S6 immunofluorescence (z-score)” value is reported as 0.67.
With `CC(N)(C(=O)O)c1ccc(C(=O)O)cc1` (racemic) (compound 10 µM) the “phospho-S6 immunofluorescence (z-score)” value was 0.
`COc1cc2nc(N3CCN(C(=O)C4COc5ccccc5O4)CC3)nc(N)c2cc1OC` (configuration not stated) [Doxazosin (mesylate)] (compound 10 µM) was tested, and the “phospho-S6 immunofluorescence (z-score)” value was -7.7.
In the case of `O=C(NC(Cc1cc(=O)[nH]c2ccccc12)C(=O)O)c1ccc(Cl)cc1` (configuration not stated) [Rebamipide] (compound 10 µM), the “phospho-S6 immunofluorescence (z-score)” value is reported as 1.1.
With `OCCNC1CCCc2c1[nH]c1ccc(-c3ccccc3)cc21` (configuration not stated) (compound 10 µM) the “phospho-S6 immunofluorescence (z-score)” value was -8.66.
With `COc1cc(N)cn[n+]1-c1ccccc1` [Amezinium (methylsulfate)] (compound 10 µM) the “phospho-S6 immunofluorescence (z-score)” value was 1.19.
In the case of `CN(C)CCSSCCNC(=O)C1CCN(C(=O)CSc2ccc(Cl)cc2)CC1` [6H05 (trifluoroacetate)] (compound 10 µM), the “phospho-S6 immunofluorescence (z-score)” value is reported as 2.33.
In the case of `CCOc1ccccc1OCCN[C@H](C)Cc1ccc(OC)c(S(N)(=O)=O)c1` [Tamsulosin] (compound 10 µM), the “phospho-S6 immunofluorescence (z-score)” value is reported as 0.1.
With `O=C(O)COCCN1CCN(C(c2ccccc2)c2ccc(Cl)cc2)CC1` (configuration not stated) [Cetirizine (dihydrochloride)] (compound 10 µM) the “phospho-S6 immunofluorescence (z-score)” value was 0.74.
In the case of `C[C@]12CCC(=O)C=C1CC[C@@H]1[C@@H]2C(=O)C[C@@]2(C)[C@H]1CC[C@]2(O)C(=O)CO` [Cortisone] (compound 10 µM), the “phospho-S6 immunofluorescence (z-score)” value is reported as 0.58.
With `CC(CN1c2ccccc2Sc2ccccc21)N(C)C` (configuration not stated) [Promethazine (hydrochloride)] (compound 10 µM) the “phospho-S6 immunofluorescence (z-score)” value was -2.76.
In the case of `c1ccc2c(c1)CCCC2C1=NCCN1` (configuration not stated) [Tetrahydrozoline (hydrochloride)] (compound 10 µM), the “phospho-S6 immunofluorescence (z-score)” value is reported as 0.87.
With `O=c1cc(C(Cl)(Cl)Cl)oc2ccc(Cl)cc12` (compound 10 µM) the “phospho-S6 immunofluorescence (z-score)” value was -0.11.
With `Clc1ccc(Cn2c(CN3CCCC3)nc3ccccc32)cc1` [Clemizole (hydrochloride)] (compound 10 µM) the “phospho-S6 immunofluorescence (z-score)” value was 0.26.
With `COc1cc2nc(N3CCN(C(=O)C4CCCO4)CC3)nc(N)c2cc1OC` (configuration not stated) [Terazosin (hydrochloride dihydrate)] (compound 10 µM) the “phospho-S6 immunofluorescence (z-score)” value was 0.9.
With `CC(C)=CCC/C(C)=C/CC/C(C)=C/CSc1ccccc1C(=O)O` [Salirasib] (compound 10 µM) the “phospho-S6 immunofluorescence (z-score)” value was 0.86.
For `COc1ccc(C2CC(c3ccccc3)=NN2c2ccc(S(N)(=O)=O)cc2)cc1` (configuration not stated) (compound 10 µM), the “phospho-S6 immunofluorescence (z-score)” value was -0.2.
For `CC(=O)OCC(=O)[C@@]12OC(C)(C)O[C@@H]1C[C@H]1[C@@H]3C[C@H](F)C4=CC(=O)C=C[C@]4(C)[C@@]3(F)[C@@H](O)C[C@@]12C` [Fluocinonide] (compound 10 µM), the “phospho-S6 immunofluorescence (z-score)” value was 0.59.
In the case of `O=C(N[C@H]1CCN(C(=O)c2cc(C(F)(F)F)cc(C(F)(F)F)c2)[C@H](Cc2ccc(Cl)cc2)C1)c1ccnc2ccccc12` (compound 10 µM), the “phospho-S6 immunofluorescence (z-score)” value is reported as -1.9.
With `Nc1nc2c(cnn2CCc2ccccc2)c2nc(-c3ccco3)nn12` (compound 10 µM) the “phospho-S6 immunofluorescence (z-score)” value was 1.51.
For `Brc1c(NC2=NCCN2)ccc2nccnc12` [UK 14,304 (tartrate)] (compound 10 µM), the “phospho-S6 immunofluorescence (z-score)” value was 1.2.
In the case of `O=C(Nc1cccc(Cl)c1)c1ccccn1` (compound 10 µM), the “phospho-S6 immunofluorescence (z-score)” value is reported as 0.72.
In the case of `CCN(CCCc1ccccc1)CCCc1ccccc1` [Alverine (citrate)] (compound 10 µM), the “phospho-S6 immunofluorescence (z-score)” value is reported as -1.04.
With `CC(C)NCC(O)COc1ccc(CC(N)=O)cc1` (configuration not stated) [Atenolol] (compound 10 µM) the “phospho-S6 immunofluorescence (z-score)” value was 1.32.
For `Cc1c(C(=O)NN2CCCCC2)nn(-c2ccc(Cl)cc2Cl)c1-c1ccc(I)cc1` (compound 10 µM), the “phospho-S6 immunofluorescence (z-score)” value was -1.68.
For `CC(C[N+](C)(C)C)OC(N)=O` (configuration not stated) [Bethanechol (chloride)] (compound 10 µM), the “phospho-S6 immunofluorescence (z-score)” value was 0.01.
With `CCC1(c2c[nH]cn2)Cc2ccccc2C1` [Atipamezole] (compound 10 µM) the “phospho-S6 immunofluorescence (z-score)” value was -0.83.
For `C[C@H](Nc1cc(NS(=O)(=O)N2CCC2)nc(SCc2cccc(F)c2F)n1)[C@@H](O)CO` (compound 10 µM), the “phospho-S6 immunofluorescence (z-score)” value was -0.3.
